Efflux pump inh: antifungal efflux pump inhibition, Nile Red retention; S. cerevisiae Candida pump triplex; inhibition, % at 10 µM; 330,000 compounds, 0.44% hits; AID 485275;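 active means plate passing quality check with inhibition over a set limit, or well fluorescence over plate mean plus 4 SD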;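 further: Nile Red retained in pooled yeast measured as flow cytometry median fluorescence; 0% = buffer negative control and 100% = Enniatin B positive control; higher means more Nile Red kept so more efflux inhibition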
LAP4 TOR yeast: alters LAP4-GFP fluorescence in TOR pathway yeast screen | S. cerevisiae LAP4-GFP multiplex, flow cytometry GFP, 3 h; median GFP as percent of DMSO wells | GFP response vs DMSO, % at 10 µM | 320,000 compounds, 0.34% hits | AID 2023;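 active means GFP response vs DMSO above a set limit, about the screen mean plus 3 SD, cut at about 150% in these data; inconclusive means under 70 cell events counted for the yeast strain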
RPL19A TOR yeast: modulators of TOR pathway RPL19A-GFP in S. cerevisiae | 330,000 compounds, 0.3% hits | percent response vs DMSO, % at 10 µM | S. cerevisiae RPL19A-GFP strain, flow cytometry, 3 h; hits give low values | AID 2025;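 active means percent response vs DMSO below 50%; inconclusive means fewer than 70 events counted for the yeast strain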;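 further: median channel GFP fluorescence of the barcoded RPL19A-GFP strain; ratio of sample median GFP to plate DMSO average so 100% = DMSO; lower means less RPL19A-GFP as with rapamycin TOR inhibition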
AGP1 TOR yeast: modulators of TOR pathway AGP1-GFP in S. cerevisiae; S. cerevisiae AGP1-GFP multiplex flow cytometry, 3 h; GFP as percent of DMSO wells; 320,000 compounds, 0.02% hits; GFP response vs DMSO, % at 10 µM;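 active means GFP response relative to DMSO above a set limit, near screen average plus 3 SD, cut at about 150% in these data; inconclusive means fewer than 70 cells counted for the yeast strain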;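 further: median GFP channel fluorescence of the gated AGP1 strain per well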
CIT2-GFP yeast: yeast TOR pathway CIT2-GFP modulation | GFP response vs DMSO, % at 10 µM | AID 2029 | 320,000 compounds, 0.065% hits | S. cerevisiae CIT2-GFP strain, flow cytometry, 3 h; 100 means same as DMSO wells;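 active means GFP response relative to DMSO above a set limit, near the screen mean plus 3 SD, cut at about 150% in these data; inconclusive means Fewer than 70 cells measured for a yeast strain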;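 further: ratio of well median GFP fluorescence to mean of DMSO wells on the plate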
MEP2-GFP yeast: modulators of TOR pathway MEP2-GFP in S. cerevisiae | S. cerevisiae MEP2-GFP strain, flow cytometry GFP, 3 h; 100% = DMSO control level | GFP response vs DMSO, % at 10 µM | 330,000 compounds, 0.51% hits;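 active means GFP response versus DMSO above a set limit, roughly screen mean plus 3 SD, cut at about 180% in these data; inconclusive means fewer than 70 cells counted for a yeast strain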;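 further: median GFP fluorescence of the barcode-gated MEP2-GFP cells per well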
Yeast cmpd fluor: flagged as fluorescent in efflux inhibitor counter-screen | 1,700 compounds, 4% hits | S. cerevisiae AD/pABC3, compound fluorescence, flow cytometry | shares compounds with Efflux pump inh | fluorescence ratio to DMSO, % at 10 µM;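 active means fluorescence ratio to DMSO above its plate's cutoff, the plate mean ratio plus 5 SD, cut at about 210% in these data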;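 further: unstained yeast with no Nile Red so the signal is compound autofluorescence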
CaMdr1 efflux inh: blocks the Candida albicans Mdr1 efflux pump in yeast. shares compounds with Efflux pump inh. AID 588518. 1,700 compounds, 1% hits. inhibition, % at 10 µM. S. cerevisiae AD/CaMDR1, Nile Red efflux, flow cytometry; in the data active means inhibition above about 26%;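 further: 0% = DMSO vehicle and 100% = reference inhibitor; higher means more Nile Red retained so more efflux inhibition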
CaCdr2 efflux inh: Candida Cdr2 efflux pump inhibition. 1,700 compounds, 4% hits. S. cerevisiae AD/CaCDR2, Nile Red retention, flow cytometry. Nile Red retention ratio vs DMSO, % at 10 µM. shares compounds with Efflux pump inh; in the data active means Nile Red retention ratio vs DMSO above about 190%;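 further: higher ratio means more blocking of Cdr2 efflux of the dye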
CaCdr1 efflux inh: blocks the Candida albicans Cdr1 efflux pump in yeast | 1,700 compounds, 1% hits | S. cerevisiae AD/CaCDR1, Nile Red efflux, flow cytometry | inhibition, % at 10 µM | shares compounds with Efflux pump inh | AID 588522;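 active means inhibition above the screen-wide mean plus twice its standard deviation, cut at about 32% in these data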
* = called active by the depositor; u = inconclusive; x = not tested or not shown. This is a sample that favours compounds with a hit; in the whole collection about 1.3% have one here.

SMILES	Efflux pump inh	LAP4 TOR yeast	RPL19A TOR yeast	AGP1 TOR yeast	CIT2-GFP yeast	MEP2-GFP yeast	Yeast cmpd fluor	CaMdr1 efflux inh	CaCdr2 efflux inh	CaCdr1 efflux inh
CCOC(=O)c1c(NC(=O)COC(=O)c2ccncc2)sc(C)c1C	0.5*	99.9	106.3	97.9	93.7	105.0	95.3	-0.3	101.5	0.0
Cc1nn(CCC(=O)NCc2ccc(OC(C)C)cc2)c(=O)c2nn(-c3ccccc3)c(C)c12	0.3	104.1	100.1	94.5	109.5	109.8	113.2	0.0	110.2	0.1
COc1ccc2ccc(C(C)(C(C)=O)C(=O)OC(C)C)cc2c1 (configuration not stated)	0.2	117.4	104.1	101.8	97.9	99.2	x	x	x	x
CCN(CC(=O)Nc1ccc(OC)cc1)C(=O)c1ccc(N2CCCC2=O)cc1	-0.2	101.0	95.8	100.7	101.1	100.5	x	x	x	x
CC(C)Sc1cc(N2CCOCC2)nc(-c2ccccc2)n1	-0.3	109.7	96.3	88.4	95.2	122.0	106.2	-0.1	108.0	-0.1
CC(NC(=S)Nc1ccc([N+](=O)[O-])cc1)c1ccncc1 (configuration not stated)	-0.1	100.4	95.5	107.1	102.1	99.9	x	x	x	x
Cc1ccc(C(=O)N2CCC3(CC2)Oc2ccc(Cl)cc2C(=O)C32CC(c3ccc(Cl)cc3)=NO2)s1 (configuration not stated)	0.1	96.8	100.0	104.0	103.5	99.5	97.8	-0.2	112.4	-0.1
Cc1ccccc1OCc1nc2c3c(ncn2n1)-c1ccccc1CC31CCCC1	34.1*	95.5	102.9	101.3	107.2	102.4	88.8	0.1	102.2	0.1
CCn1c(CSc2nnc3ccccn23)nc2cc(C(=O)O)ccc21	-0.1	94.2	101.0	92.7	84.5	91.6	x	x	x	x
CCSc1cc(N2CCCC2)nc(-c2ccccc2Cl)n1	0.0	102.2	101.9	99.8	99.6	103.9	106.2	-0.2	95.6	-0.1
CCCCn1c(=N)n(CC(O)COc2ccc(C)cc2)c2ccccc21 (configuration not stated)	1.2*	100.6	98.8	97.4	92.4	106.6	115.9	-0.2	110.1	0.0
O=c1c(-c2ccccc2)c[nH]n1-c1cccc([N+](=O)[O-])c1	1.0*	107.5	106.7	109.3	106.3	112.8	98.6	0.0	103.6	0.1
CCC(C)[C@H](NC(=O)C1CC(=O)N(c2ccc3c(c2)OCO3)C1)C(=O)NC1CCCCC1 (some centres not stated)	-0.1	105.8	104.8	115.0	106.7	103.8	x	x	x	x
COc1ccc(CNCCC(c2ccc(F)cc2)c2ccc(OC)cc2)cc1 (configuration not stated)	10.2*	91.2	97.4	96.7	101.5	88.3	96.2	-0.1	109.4	0.0
CCC(C(=O)Nc1cc(F)ccc1F)n1nc(C)c2c(C)n(-c3ccc(C)cc3)nc2c1=O (configuration not stated)	5.0*	102.5	98.4	91.7	86.2	105.3	83.2	-0.1	98.1	0.0
Cc1cc2nc3ccc(N(C)C)cc3nc2cc1N	1.6*	132.7	91.2	121.2	117.2	113.2	132.0	0.0	112.2	0.0
CCn1c(=O)c2ccccc2n(Cc2ccc([N+](=O)[O-])cc2)c1=O	0.6*	91.1	105.2	95.8	90.5	104.2	97.0	-0.1	118.4	0.1
CC(C)Cc1cc(CNC(=O)C2CCC(=O)N(Cc3cccc(C(F)(F)F)c3)C2)on1 (configuration not stated)	9.2*	123.4	92.3	107.5	120.6	121.9	105.0	-0.1	95.1	-0.3
N=c1c(S(=O)(=O)c2ccc(Cl)cc2)cc2c(=O)n3ccccc3nc2n1CCN1CCOCC1	-0.2	91.5	91.2	85.5	x	85.8	x	x	x	x
COc1ccc(C(=O)NC(=S)Nc2ccc3[nH]c(=O)[nH]c3c2)c(OC)c1	0.1	96.8	105.7	104.4	106.3	107.9	107.9	-0.1	106.0	0.2
CCOC(=O)C1CCCN(C(=O)c2ccc(CS(=O)(=O)c3ccc(C)cc3)o2)C1 (configuration not stated)	0.0	101.2	101.0	105.1	105.4	103.0	x	x	x	x
CC(=O)N1Cc2ccccc2CC1C(=O)NCc1ccccc1F (configuration not stated)	0.0	96.8	103.0	103.2	96.5	99.1	x	x	x	x
Cc1cccc(Nc2cc(=O)[nH]c(=O)[nH]2)c1	6.5*	95.5	103.7	101.8	107.2	101.1	101.7	-0.2	116.0	0.1
COc1ccc(N2CCN(C(=O)c3ccc(C)cc3)CC2)c([N+](=O)[O-])c1	0.0	97.0	95.2	94.4	85.8	91.4	x	x	x	x
CCn1c(C(=O)N2CCCC(C(=O)NCCc3ccc(C)cc3)C2)cc2sccc21 (configuration not stated)	1.0*	96.6	97.5	95.2	96.3	90.3	103.0	0.0	93.5	0.1
SMILES	Efflux pump inh	LAP4 TOR yeast	RPL19A TOR yeast	AGP1 TOR yeast	CIT2-GFP yeast	MEP2-GFP yeast	Yeast cmpd fluor	CaMdr1 efflux inh	CaCdr2 efflux inh	CaCdr1 efflux inh
O=C(NCCCN1CCCC1=O)c1cccnc1	5.9*	100.2	103.6	103.5	104.5	102.9	95.3	-0.3	90.9	-0.4
CC(=O)OCCCNc1cc(Sc2ccc(C)cc2)c2nonc2c1[N+](=O)[O-]	12.7*	93.4	u	87.6	98.8	94.2	88.0	-0.2	102.9	0.5
CSc1cc(N2CCOCC2)nc(-c2ccccc2Cl)n1	0.6	119.5	103.7	101.9	91.8	109.4	90.7	-0.1	102.9	0.0
COC(=O)CNC(=S)NC(=O)c1ccc(C(C)(C)C)cc1	0.2	95.4	92.7	89.6	86.3	89.0	x	x	x	x
C/C(=N\NC(=O)c1cccc(Cl)c1)C1C(=O)c2ccccc2C1=O	12.7*	90.5	100.0	94.6	97.5	89.8	92.1	-0.1	101.5	0.0
O=C(COC(=O)c1ccc(Br)cc1)NCCN1C(=O)CSC1=O	-0.2	99.3	102.6	102.3	93.5	105.9	111.5	-0.3	99.3	0.0
CCCCN1C(=O)C(=O)N(CC(=O)c2ccc3c(c2)OCO3)C1=O	0.0	103.9	98.9	102.4	96.0	100.3	x	x	x	x
CCn1ncc(Br)c1C(=O)Nc1cccc(C(C)=O)c1	0.0	99.0	101.4	93.7	102.7	114.5	x	x	x	x
COc1ccc([C@H]2CC(=O)C=C(c3ccnc4ccc(Cl)cc34)C2)cc1	66.5*	109.6	92.7	89.2	75.3	80.8	104.7	0.0	101.7	0.1
COc1ccccc1NC(=O)CC1S/C(=N/N=C2\CCCc3ccccc32)NC1=O (configuration not stated)	0.4	98.7	92.5	90.2	85.7	92.6	x	x	x	x
CCc1cc(=O)oc2cc(C)cc(OCC(=O)NC3CCN(Cc4ccccc4)CC3)c12	0.2	93.2	101.1	96.8	98.4	123.4	x	x	x	x
NS(=O)(=O)c1ccc(N2N=C(c3ccccc3)CC2c2cccc(F)c2)cc1 (configuration not stated)	0.3	94.0	96.2	81.7	85.7	99.5	x	x	x	x

Screening data deposited in PubChem BioAssay by NMMLSC.
